Laboratory results published in PubChem BioAssay AID2797 (The Scripps Research Institute Molecular Screening Center, 2010).
The campaign covered roughly 320,000 compounds. About 820 (0.26%) were called active. The sample holds actives, similar compounds and a random draw of the others, so the mix is not that of the screen. Unmarked numbers belong to inactive results.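 Rule for the calls: active = activation above the mean activation of all tested compounds plus 3 SD, per screening run (cut at about 20% in these data); inactive = the rest.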

Target: Vasopressin V1a receptor (Homo sapiens) (UniProt P37288)
Sequence (P37288 whole entry, looked up): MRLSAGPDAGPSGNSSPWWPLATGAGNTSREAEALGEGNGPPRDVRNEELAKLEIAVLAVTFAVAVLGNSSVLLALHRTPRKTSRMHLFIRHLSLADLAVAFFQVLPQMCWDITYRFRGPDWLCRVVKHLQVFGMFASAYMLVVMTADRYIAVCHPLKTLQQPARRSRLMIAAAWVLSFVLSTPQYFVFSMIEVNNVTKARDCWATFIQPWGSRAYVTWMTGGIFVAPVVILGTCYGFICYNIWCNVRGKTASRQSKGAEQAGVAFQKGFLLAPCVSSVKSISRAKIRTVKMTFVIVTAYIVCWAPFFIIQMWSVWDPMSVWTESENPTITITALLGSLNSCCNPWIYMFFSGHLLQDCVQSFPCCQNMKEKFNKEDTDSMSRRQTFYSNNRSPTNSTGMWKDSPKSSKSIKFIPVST
Test: agonists of human V1a receptor, primary screen, counter-screen for OXTR agonist project, fluorescence, CHO-V1R cells (AID 2797);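 note: signal is peak over basal fluorescence ratio across a 100 second FLIPR read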
Conditions: Fluo-8 calcium fluorescence, agonist mode, at 3 µM, stronger effect = higher value, 0% DMSO, 100% 3 nM vasopressin

| SMILES | activation |
| --- | --- |
| CC1CN(C(=O)c2ccccc2NS(=O)(=O)c2cccc([N+](=O)[O-])c2)CC(C)O1 (stereo unspecified) | 1.41% |
| Cc1ccccc1NC(=O)NCC1CCN(Cc2cccc(Cl)c2)CC1 | 3.18% |
| CCC(C)(C)C1CCC(=NNC(=O)c2ccc(Br)o2)CC1 (stereo unspecified) | 0.08% |
| COCCCNC(=S)NC(=O)c1ccccc1 | 1.26% |
| Cc1ccc(C(=O)Nc2sc(Cc3ccc4c(c3)OCO4)c(C)c2C(N)=O)cc1 | -0.01% |
| CN(C)c1ccc(/C=C2\NC(=S)N(Cc3ccccc3)C2=O)cc1 | 70.8% (active) |
| CCCN(CC1COc2ccccc2O1)C(=S)Nc1ccc(C)cc1 (stereo unspecified) | -0.74% |
| COc1ccc(C(=O)NC(=S)NC2CCCCC2)cc1 | -0.74% |
| CCN1CCN(c2sc(S(C)(=O)=O)nc2S(=O)(=O)c2ccc(Cl)cc2)CC1 | 0.09% |
| CCC(C(=O)OCC(=O)Nc1ccc(C(=O)Nc2ccc(OC)cc2)cc1)c1ccccc1 (stereo unspecified) | 6.96% |
| COC(=O)C1=C(C(=O)OC)C(c2cc([N+](=O)[O-])ccc2O)c2sc(=O)[nH]c2S1 (stereo unspecified) | 0.68% |
| CCOC(=O)N1CCC(O)(c2cc(C)c(C)cc2C)CC1 | 0.01% |
| CCOC(=O)c1c(NC(=O)CSc2nnc(CNc3ccc(C)cc3C)o2)sc(C)c1C | 0.01% |
| Cc1ccc(CNC(=O)c2ccc3c(c2)S(=O)(=O)c2ccccc2C3=O)cc1 | -0.95% |
| NC(=O)c1cc2ccccc2o/c1=N/NC(=O)c1cccc(F)c1 | 1.54% |
| Cc1ccc(CNC(=O)c2cccc3c2C(=O)c2ccc(N4CCC(C)CC4)cc2S3(=O)=O)cc1 | 49.5% (active) |
| COc1cc(NC(=O)COC(=O)c2cc(S(=O)(=O)N3CCOCC3)ccc2F)cc(OC)c1 | 1.44% |
| COCC(=O)N1CCc2ccc(NC(=O)c3ccccc3Cl)cc2C1 | 1.09% |
| Fc1cccc(Cl)c1COc1ccc(-c2nnco2)cc1 | 25.1% (active) |
| COc1ccc(C2C(C#N)=C(N)N(c3ncn[nH]3)C3=C2C(=O)CCC3)cc1 (stereo unspecified) | 1.11% |
| CCCc1nc2c(c(=O)c3ccccc3n2C)c(=O)n1C1CCCCCC1 | 86.8% (active) |
| COc1ccc(CCNc2cc(C)nc3c(-c4ccc(Cl)cc4)c(C)nn23)cc1OC | -0.66% |
| CCOc1ccc(C2=CC(c3ccccc3)n3ncnc3N2)cc1 (stereo unspecified) | 0.49% |
| CC1(C)S[C@@H]2[C@H](NC(=O)COc3ccccc3)C(=O)N2C1C(=O)OCc1ccccc1 (stereo partly specified) | 1.45% |
| O=C(O)c1ccc2c3c(cccc13)C(=O)N(OS(=O)(=O)c1ccccc1)C2=O | 0.24% |
| CC(C)(C)S(=O)(=O)c1ccccc1-c1noc(-c2ccccc2)c1C(N)=O | 0.13% |
